The values below come from PubChem BioAssay (NCATS).

The nature of test [1]: HTS Assay for Allosteric Antagonists of the Human D2 Dopamine Receptor: Hit Validation in HTRF (AID 624455). Also: potency is read from the fitted curve at half-maximal effect.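 Also: stable D1 dopamine receptor cell line scored for blocking the D1 response.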 In short, it runs like this:
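First, antagonism was screened by calcium flux in a force-coupled, inducible Hek293 Trex D2 line challenged with EC80 dopamine. Hits then went into an HTRF assay in cells stably expressing D1, testing inhibition of the D1 response.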

Test [2] has as its target Glucagon-like peptide 1 receptor (Homo sapiens) (UniProt P43220). Nature of the test: qHTS of GLP-1 Receptor Agonists: LOPAC Validation (AID 624148).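 Also: luminescence from a luciferase reporter switched on by cAMP; 0% is about no effect; higher luminescence signal means agonism.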 Put shortly:
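Agonism scored as increased luciferase luminescence driven by cAMP in HEK293 clones carrying GLP-1R. Cells settled 12 hours, received compound for 4-6 hr at 37 deg C, 5% CO2, and were read after 12 min detection reagent at RT.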
On the technique in general: Quantitative high-throughput screening tests each substance at several concentrations.

Test [3] is described as follows: qHTS of Nrf2 Activators: LOPAC Validation (AID 624149). Also: 0% is about no effect. Put shortly:
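Luminescence read-out of ARE-luciferase activation: AREc32_Fluc cells treated with compounds for 24 hr at 37 deg C, then lysed with Steady-Glo for 30 min at room temperature before reading.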

Test [4] can be described thus: qHTS of Trypanosoma Brucei Inhibitors: LOPAC Validation (AID 624147). Also: 0% is about no effect. In short, it runs like this:
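Readout: single end-point luminescence (Kinase-Glo Plus, 10 min). Reaction conditions were TbPYK/substrate plus 130 uM ADP, 45 min at RT, pH 7.2 TEA buffer. No-enzyme wells served as controls, and data were normalized before concentration-response fitting.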

A short description of test [5]: Cytotoxicity counterscreen for NFkB agonists and antagonists (AID 624476).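 Also: cells exposed to compound for 48 hours; % is scaled to controls: 0 for no effect and ±100 for the full control effect.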 A general note: A counterscreen serves to expose hits that act by an unwanted route or on another target.
Test [6] is described as follows: qHTS Assay for Identification of Small Molecule Antagonists for NFkB Signaling Pathway. (AID 624479; calls by dose curve;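 also: pathway stimulated with TNF alpha; % is scaled to controls: 0 for no effect and ±100 for the full control effect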).
The nature of test [7]: Cell Proliferation Assay against the TMD8 Cell Line (AID 651645).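 Also: cells exposed to compound for 48 h before reading.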 The settings on record: TMD8 DLBCL cell line proliferation/viability; at 46.1 µM (top of the series). Put shortly: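 Luminescent ATP read-out (CellTiter-Glo, 15 min RT) after 48 h compound exposure of log-growing TMD8 cells at 37C; percent activity scaled between DMSO as 100% and 9.2 uM bortezomib final as 0%.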

Test [8] in a line: Cell Proliferation Assay against the HBL1 Cell Line (AID 651646).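 Also: cells exposed to compound for 48 h before reading.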 The settings on record: HBL1 DLBCL cells; at 46.1 µM (top of the series). In short, it runs like this: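 Luminescent ATP read-out (CellTiter-Glo) after 48 h compound exposure of HBL1 cells at 37 °C; percent activity was scaled between DMSO as 100% and 9.2 uM bortezomib (final) as 0%.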
The nature of test [9]: Cell Proliferation Assay against the TMD8 Cell Line (Caspase readout at 16 hrs) (AID 651712). Put shortly: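 Apoptotic response of TMD8 cells was judged from caspase 3/7 activation following a 16 hour compound incubation at 37 °C. Luminescent signal was converted to percent activity, with DMSO set as 0% and 9.2 uM final bortezomib as 100%.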
Test [10] in a line: Cell Proliferation Assay against the TMD8 Cell Line (Caspase readout at 8 hrs) (AID 651713). In short, it runs like this: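 Seed log-phase TMD8 cells, add compound by pin tool, incubate 8 h at 37C under 5% CO2, equilibrate to room temperature, add Caspase-Glo, wait 15 min, read luminescence; percent activity uses DMSO and 9.2 uM bortezomib controls.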
The nature of test [11]: qHTS assay for environmental chemicals that activate the Aryl hydrocarbon Receptor (AhR) signaling pathway (AID 651777). Also: % of control where 0% means no effect; nearly all actives have a fitted effect of over 15% in size. The settings on record: 1A2-DRE human hepatoma cells, luciferase, 24 h; activation: stronger effect = higher value. Put shortly:
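Reporter gene assay: hepatoma cells with DRE/CYP1A2-luciferase, 24 hr compound incubation at 37 C, 5% CO2, luminescence after One-Glo (30 min, RT).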

In test [12] the target is Peroxisome proliferator-activated receptor alpha (Homo sapiens) (UniProt Q07869). Nature of the test: qHTS assay for small molecule agonists of the peroxisome proliferator-activated receptor alpha (PPARalpha) signaling pathway (AID 651778). Also: % of control where 0% means no effect. As to conditions: PathHunter PPARalpha complementation, chemiluminescence, 6 h; max response: stronger effect = higher value. In short, it runs like this: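 Chemiluminescence from complemented enzyme reported PPARalpha activation in cells after 6 hr of compound treatment at 37 C. The detection reagent was incubated for 60 min at room temperature, and compounds were scored as agonists.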
Chain of Peroxisome proliferator-activated receptor alpha (Homo sapiens) (Q07869 whole entry, looked up): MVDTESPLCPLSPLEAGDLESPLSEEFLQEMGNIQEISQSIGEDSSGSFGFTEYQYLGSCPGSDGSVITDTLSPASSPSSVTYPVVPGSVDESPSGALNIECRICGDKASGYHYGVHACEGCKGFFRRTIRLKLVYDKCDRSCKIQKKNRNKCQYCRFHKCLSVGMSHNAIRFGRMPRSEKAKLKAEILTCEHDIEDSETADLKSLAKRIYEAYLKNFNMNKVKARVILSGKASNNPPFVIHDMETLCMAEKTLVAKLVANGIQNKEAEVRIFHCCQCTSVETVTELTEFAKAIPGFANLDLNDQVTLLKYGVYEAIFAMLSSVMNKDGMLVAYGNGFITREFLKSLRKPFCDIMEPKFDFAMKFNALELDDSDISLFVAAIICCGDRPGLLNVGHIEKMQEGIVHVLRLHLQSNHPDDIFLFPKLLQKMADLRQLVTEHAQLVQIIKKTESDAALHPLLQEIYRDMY

Inconclusive results are not listed. Calls of active or inactive are those of the source. Unless noted, calls follow the shape of the dose curve; as a rule, active = well fitted curve in the direction sought with a large enough effect; inconclusive = small, poorly fitted or top-dose-only effect, or another doubt; inactive = no such curve, though single readings can be large; an effect the other way counts as inactive or inconclusive.

Chain of Glucagon-like peptide 1 receptor (Homo sapiens) (P43220 whole entry, looked up): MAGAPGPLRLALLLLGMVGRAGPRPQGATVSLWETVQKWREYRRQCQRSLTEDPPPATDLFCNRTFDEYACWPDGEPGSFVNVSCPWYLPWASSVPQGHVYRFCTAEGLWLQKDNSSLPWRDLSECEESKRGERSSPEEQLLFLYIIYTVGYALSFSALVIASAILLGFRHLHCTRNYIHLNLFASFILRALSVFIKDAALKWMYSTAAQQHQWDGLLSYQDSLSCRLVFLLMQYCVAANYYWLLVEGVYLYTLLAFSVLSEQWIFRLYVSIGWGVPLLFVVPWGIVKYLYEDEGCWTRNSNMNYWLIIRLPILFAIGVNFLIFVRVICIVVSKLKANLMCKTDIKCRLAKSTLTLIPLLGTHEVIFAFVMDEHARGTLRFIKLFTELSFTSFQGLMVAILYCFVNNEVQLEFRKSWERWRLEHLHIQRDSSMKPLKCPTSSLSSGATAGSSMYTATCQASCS

Turning to `CC[N+](C)(C)c1cccc(O)c1`, the Potency result in test [1] was “inactive”.

On to `CC[C@@H](CO)NC(=O)[C@@H]1C=C2c3cccc4c3c(cn4C)C[C@H]2N(C)C1`, for which the result in test [2] and in [3] was inactive.

With `CN1C[C@H](CNC(=O)OCc2ccccc2)C[C@@H]2c3cccc4c3c(cn4C)C[C@H]21`, the outcome in test [4], in test [2] and in test [3] was inactive. Moreover, the Potency entry in test [1] is “inactive”.

`CC(C)=CCOc1c2occc2cc2ccc(=O)oc12`: the outcome in test [4], in test [2] and in test [3] was inactive. The Potency entry in test [1] was “inactive”.

As to `CC[C@@H](CO)NC(=O)[C@@H]1C=C2c3cccc4[nH]cc(c34)C[C@H]2N(C)C1`, the call in test [4], in test [2] and in test [3] was inactive. The Potency in test [1] is 5.2 nM (active).

Take `Cc1cccc(C)c1NC1=NCCCS1`: the call in test [4], in [2] and in test [3] was inactive. Further, in test [1], the Potency result was “inactive”.

Take `c1ccc(C2CC2)c(OCC2=NCCN2)c1`: the call in test [4], in test [2] and in [3] was inactive. Besides, the Potency result in test [1] was “inactive”.

As for `CC(O)(CS(=O)(=O)c1ccc(F)cc1)C(=O)Nc1ccc(C#N)c(C(F)(F)F)c1` (stereo unspecified), the call in test [4], in test [2] and in test [3] was inactive. The Potency entry in [1], in [5], in test [6], in [9] and in test [10] was “inactive” each time. In test [7], the viability (% of control) is 109%. For the same molecule, the viability, percent of control in test [8] is 95.3%.

For the molecule `CC(=O)[C@H]1CC[C@H]2[C@@H]3CC[C@H]4C[C@H](O)CC[C@]4(C)[C@H]3C(=O)C[C@]12C`, the molecule was called inactive in test [4], in test [2] and in [3]. Besides, the Potency entry in test [1] was “inactive”.

As for `O=c1[nH]c2ccccc2n1C1CCN(CCCC(c2ccc(F)cc2)c2ccc(F)cc2)CC1`, the result in test [4], in test [2] and in test [3] was inactive. Moreover, in test [1], the Potency entry is “inactive”. For the same molecule, the activation in test [11] was 1.32% (inactive). In [12], the max response is -0.751% (inactive).

In the case of `Cc1cccc(C)c1NC(=O)CN1CCCC1=O`, the outcome in test [4], in [2] and in test [3] was inactive. The Potency result in test [1] was “inactive”.

Regarding `NCC1(CC(=O)O)CCCCC1`, the outcome in [4], in [2] and in test [3] was inactive. The Potency result in test [1] was “inactive”.
